Assay results published in PubChem BioAssay.
Active and inactive are the calls of the source. Unless noted, no rule for the calls is given here.

Key:
[1] = A549 cell viability effects, profiling panel, calcein-AM fluorescence, 48 h, basal (AID 1162); conditions: higher = more signal; also: test concentration not given here
[2] = adipocyte viability effects, profiling panel, cell-based, 3T3-L1 adipocytes, calcein-AM fluorescence, 48 h, basal (AID 1163); conditions: 3T3-L1 adipocytes viability, higher = more signal; also: test concentration not given here
[3] = HepG2 cell viability effects, profiling panel, calcein-AM fluorescence, 48 h, basal (AID 1164); conditions: higher = more signal; also: test concentration not given here
[4] = MM1S cell viability effects, profiling panel, calcein-AM fluorescence, 48 h, basal (AID 1165); conditions: higher = more signal;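 also: viability of MM1S multiple myeloma cells under basal unstimulated conditions; test concentration not given here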
[5] = basal RPMI8226 viability, no added stimulus, profiling panel, cell-based, calcein-AM fluorescence, 48 h, PK04 Diversity Set (AID 1166); conditions: RPMI8226 myeloma viability, higher = more signal;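 also: cells grown under basal conditions without added stimulus; test concentration not given here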
[6] = basal HepG2 mitochondrial membrane potential changes, profiling panel, cell-based, JC-1 fluorescence, 24 h, 100 nL compound (AID 1167); conditions: higher = more signal; also: test concentration not given here
[7] = basal 3T3-L1 adipocyte mitochondrial potential changes, profiling panel, cell-based, JC-1 fluorescence, 3T3-L1 adipocytes, 24 h, 100 nL compound (AID 1168); conditions: JC-1 mitochondrial fluorescence, higher = more signal, called active from +8 up or from −8 down; also: test concentration not given here
[8] = basal RPMI8226 mitochondrial membrane potential changes, profiling panel, cell-based, JC-1 fluorescence, 24 h, 100 nL compound (AID 1169); conditions: RPMI8226 myeloma, JC-1 mitochondrial potential fluorescence, higher = more signal; also: test concentration not given here
[9] = basal MM1S mitochondrial membrane potential changes, profiling panel, cell-based, JC-1 fluorescence, 24 h, 100 nL compound (AID 1170); conditions: higher = more signal; also: test concentration not given here
[10] = A549 lung cancer cell viability effects, profiling panel, resazurin fluorescence, 24 h, PK04 Diversity Set (AID 1171); conditions: higher = more signal, called active from +8 up or from −8 down; also: test concentration not given here
[11] = HepG2 liver cancer cell viability effects, profiling panel, resazurin fluorescence, 24 h, PK04 Diversity Set (AID 1172); conditions: higher = more signal; also: test concentration not given here
[12] = basal S. cerevisiae growth modulation, no modifier, primary screen, OD600, strain BY4716, 24 h, basal condition (AID 1173); conditions: OD600, 24 h, higher = more signal, called active from +8 up or from −8 down
[13] = MM1S myeloma cell viability, profiling panel, resazurin fluorescence, basal, 24 h, PK04 Diversity Set (AID 1174); conditions: higher = more signal, called active from +8 up or from −8 down;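 also: MM1S multiple myeloma cell line; test concentration not given here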
[14] = biological target: Dihydroorotate dehydrogenase (quinone), mitochondrial (Plasmodium falciparum (isolate 3D7)) (UniProt Q08210); assay: PfDHODH enzyme inhibitors, primary screen, biochemical, C-terminal His tag, absorbance 600 nm (AID 1175); conditions: DCIP absorbance 600 nm, higher = more signal, called active from +8 up or from −8 down;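 also: recombinant parasite enzyme with a five histidine tag at its C terminus; test concentration not given here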
Dihydroorotate dehydrogenase (quinone), mitochondrial (Plasmodium falciparum (isolate 3D7)), sequence (Q08210 whole entry, looked up): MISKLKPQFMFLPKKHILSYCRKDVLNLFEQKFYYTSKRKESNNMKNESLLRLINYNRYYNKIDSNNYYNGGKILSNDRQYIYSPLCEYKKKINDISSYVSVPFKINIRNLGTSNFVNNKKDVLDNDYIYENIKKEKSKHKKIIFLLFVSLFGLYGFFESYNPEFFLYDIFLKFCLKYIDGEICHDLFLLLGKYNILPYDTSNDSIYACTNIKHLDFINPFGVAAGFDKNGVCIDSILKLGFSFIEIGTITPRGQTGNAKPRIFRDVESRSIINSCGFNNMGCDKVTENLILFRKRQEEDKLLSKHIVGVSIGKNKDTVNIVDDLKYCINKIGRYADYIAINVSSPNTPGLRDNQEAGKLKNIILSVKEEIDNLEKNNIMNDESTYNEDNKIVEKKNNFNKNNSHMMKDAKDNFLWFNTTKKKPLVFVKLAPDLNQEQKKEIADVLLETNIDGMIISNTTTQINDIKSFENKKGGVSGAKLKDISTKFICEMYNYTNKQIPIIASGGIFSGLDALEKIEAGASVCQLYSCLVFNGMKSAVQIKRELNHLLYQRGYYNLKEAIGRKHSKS

[15] = P. aeruginosa biofilm formation inhibitors, primary screen, strain PAO1, LB-PBS medium, absorbance 600 nm (AID 1176); also: test concentration not given here; conditions: P. aeruginosa PAO1 growth/biofilm, A600, 12 h; higher = more signal
[16] = S. cerevisiae RM11-1a growth modifiers, primary screen, strain RM11-1a, OD600, basal, 24 h (AID 1177); conditions: OD600, 24 h, higher = more signal, called active from +8 up or from −8 down;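 also: cultures grown under basal conditions with no added stressor; test concentration not given here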
[17] = E. coli acrAB mutant growth effects, primary screen, E. coli filamentation inducers, strain DRC39, OD650, 24 h (AID 1178); conditions: higher = more signal, called active from +8 up or from −8 down;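 also: growth measured as culture turbidity by optical density at 650 nm; test concentration not given here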
[18] = E. coli acrAB mutant growth effects, primary screen, E. coli filamentation inducers, strain DRC39, OD650, 48 h (AID 1179);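 also: screen aims at cell division blockers that make cells filament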; conditions: E. coli DRC39 delta-acrAB growth, higher = more signal, called active from +8 up or from −8 down
[19] = RPMI8226 myeloma cell viability, profiling panel, resazurin fluorescence, basal, 24 h, PK04 Diversity Set (AID 1180); conditions: higher = more signal;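 also: RPMI8826 multiple myeloma cell line at 5000 cells per well; test concentration not given here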
[20] = biological target: E3 ubiquitin-protein ligase XIAP (Homo sapiens) (UniProt P98170); assay: XIAP binders, primary screen, biophysical, small-molecule microarray, fluorescence 635 nm (AID 1181); conditions: small-molecule microarray binding, higher = more signal;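 also: score merges 667 nm emission and signal to noise over triplicate slides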
E3 ubiquitin-protein ligase XIAP (Homo sapiens), sequence (P98170 whole entry, looked up): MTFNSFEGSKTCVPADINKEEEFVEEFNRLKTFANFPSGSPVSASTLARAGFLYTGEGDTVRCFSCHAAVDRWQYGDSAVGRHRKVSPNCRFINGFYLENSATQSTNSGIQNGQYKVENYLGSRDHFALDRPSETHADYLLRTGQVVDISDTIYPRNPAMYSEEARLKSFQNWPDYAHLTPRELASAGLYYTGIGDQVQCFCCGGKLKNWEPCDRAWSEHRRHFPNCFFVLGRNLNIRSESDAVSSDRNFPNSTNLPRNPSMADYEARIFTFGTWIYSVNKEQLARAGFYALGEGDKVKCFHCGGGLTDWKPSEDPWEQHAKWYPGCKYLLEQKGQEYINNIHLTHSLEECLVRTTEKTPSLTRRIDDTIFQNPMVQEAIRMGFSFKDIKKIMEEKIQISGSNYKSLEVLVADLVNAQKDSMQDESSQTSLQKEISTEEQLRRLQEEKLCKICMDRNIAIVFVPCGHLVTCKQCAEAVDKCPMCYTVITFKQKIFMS

| SMILES | z-score [1] | z-score [2] | z-score [3] | z-score [4] | z-score [5] | z-score [6] | z-score [7] | z-score [8] | z-score [9] | z-score [10] | z-score [11] | z-score [12] | z-score [13] | composite z-score [14] | z-score [15] | z-score [16] | z-score [17] | z-score [18] | z-score [19] | composite z-score [20] |
| --- | --- | --- | --- | --- | --- | --- | --- | --- | --- | --- | --- | --- | --- | --- | --- | --- | --- | --- | --- | --- |
| COc1ccc(O[C@H]2C=C[C@@H](c3ccccc3)O[C@@H]2CON=C(C)C)cc1 | 0.124 | -0.556 | -0.462 | -1.53 | -0.372 | -1.18 | 0.148 (inactive) | 0.472 | -0.867 | 0.0001 (inactive) | 0.163 | -0.964 (inactive) | -0.253 (inactive) | 0.271 (inactive) | 0.936 (inactive) | 0.267 (inactive) | 0.366 (inactive) | -1.8 (inactive) | 0.224 | 0.511 |
| CC(C)CON=C1[C@H]2CCn3c(=O)n(Cc4cc5c(cc4Cl)OCO5)c(=O)n3[C@H]2[C@H](O)[C@@H]2O[C@H]12 | -1.37 | 0.719 | -0.0623 | -0.053 | -0.62 | -0.0638 | -0.443 (inactive) | 0.207 | -0.354 | -0.647 (inactive) | -0.274 | -0.761 (inactive) | -0.302 (inactive) | -2.76 (inactive) | -1.4 (inactive) | -0.471 (inactive) | 0.42 (inactive) | -1.6 (inactive) | -0.241 | -0.0773 |
| COc1cccc([C@H]2Oc3ccc(OC)cc3C(=NOC[C@@H](O)COCc3ccco3)[C@@H]2O)c1 | 0.451 | 0.558 | 0.819 | 0.667 | 0.414 | -0.959 | 0.461 (inactive) | 0.431 | -0.751 | -1.55 (inactive) | -0.949 | -1.38 (inactive) | -1.19 (inactive) | -1.58 (inactive) | -0.254 (inactive) | -2.29 (inactive) | 0.0207 (inactive) | -0.947 (inactive) | -0.825 | 0.0785 |
| C=CC[C@@H]1C=C[C@H](ON=C2[C@H]3CCn4c(=O)n(-c5ccccc5)c(=O)n4[C@H]3[C@H](O)[C@@H]3O[C@H]23)[C@@H](CO)O1 | -0.547 | -0.203 | -0.683 | -1.21 | -0.997 | -0.568 | -1.65 (inactive) | -0.172 | 0.0203 | -0.674 (inactive) | -0.684 | 0.695 (inactive) | -0.646 (inactive) | 0.329 (inactive) | 0.675 (inactive) | 0.779 (inactive) | 0.207 (inactive) | -0.104 (inactive) | -0.331 | -0.0663 |
| C[C@@H]1CC[C@H]2C(=O)O[C@@H](COc3ccc(C(C)(C)C)cc3)CN2[C@@H]1c1ccc(Br)cc1 | 0.373 | 1.03 | 0.843 | -2.33 | -0.391 | -1.05 | -0.391 (inactive) | -0.509 | 0.291 | 1.99 (inactive) | 0.937 | -0.752 (inactive) | 0.23 (inactive) | -0.184 (inactive) | -0.291 (inactive) | -0.176 (inactive) | 0.095 (inactive) | 0.408 (inactive) | 1.06 | 0.072 |
| CC(CCN1CCCCc2nc(C)c(C)cc21)=NOC[C@@H](O)COCc1ccco1 | 0.224 | 0.0279 | -0.437 | 0.0805 | -1.05 | -1.43 | -1.47 (inactive) | 0.854 | -0.797 | -0.701 (inactive) | -0.862 | -0.0954 (inactive) | -0.399 (inactive) | -0.441 (inactive) | -0.16 (inactive) | 0.0681 (inactive) | -0.0051 (inactive) | 0.562 (inactive) | -0.688 | 0.0251 |
| Cn1c(=O)n2n(c1=O)[C@H]1[C@H](O)[C@@H]3O[C@@H]3C(=O)[C@H]1CC2 | 0.365 | -0.137 | 0.902 | -0.382 | 0.308 | 0.45 | 0.194 (inactive) | 0.731 | 0.0623 | -0.495 (inactive) | -0.12 | 0.243 (inactive) | -0.871 (inactive) | 0.438 (inactive) | -0.343 (inactive) | 0.723 (inactive) | 0.463 (inactive) | 0.166 (inactive) | -0.52 | 0.0799 |
| CC(=O)OC[C@H]1OC(ON=CC[C@@H]2C=C[C@H](OC(C)=O)[C@@H](COC(C)=O)O2)[C@H](OC(C)=O)[C@@H](OC(C)=O)[C@@H]1OC(C)=O (stereo not given in full) | -0.49 | -0.403 | -1.12 | -0.092 | -0.878 | 0.0783 | -2.76 (inactive) | -0.796 | 0.23 | 0.103 (inactive) | 0.186 | 0.352 (inactive) | -0.919 (inactive) | -0.753 (inactive) | -0.0903 (inactive) | -0.618 (inactive) | 0.938 (inactive) | 0.583 (inactive) | 0.169 | 0.0982 |
| CC(C)[C@@H](OCc1ccccc1)[C@H](C)C=NOC[C@@H](O)COCc1ccco1 | -0.695 | 0.0863 | -0.893 | -1.05 | -1.09 | -1.83 | -1.25 (inactive) | -0.298 | -0.368 | -0.185 (inactive) | -0.314 | -11.9 (active) | -0.911 (inactive) | -0.585 (inactive) | 0.429 (inactive) | -1.12 (inactive) | 0.7 (inactive) | 0.43 (inactive) | -0.885 | -0.0172 |
